The values that follow come from PubChem BioAssay (Tox21).

Several values for one entry are separate records, joined by “and”; a condition that tells them apart may be missing. Equal values may be shown once. A number with no mark means an inactive call. Results filed as inconclusive are left out. Activity calls are given as the source filed them. Unless noted, calls follow the shape of the dose curve; as a rule, active = well fitted curve in the direction sought with a large enough effect in the repeat runs; inconclusive = weak or mixed curves; inactive = no such curve, though single readings can be large; an effect the other way counts as inactive or inconclusive.

A short description of experiment [1]: qHTS assay to identify small molecule antagonists of the estrogen receptor alpha (ER-alpha) signaling pathway using the BG1 cell line in the presence of 0.1 nM 17-beta-estradiol - cell viability counter screen (AID 1259241). Also: nearly all actives have a fitted effect of over 40% in size. An outline of the steps:
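The cell line endogenously expresses full-length ER-alpha and carries four EREs driving luciferase. Cells are cultured 5 days hormone-free, treated 22 hr with compounds and 0.1 nM estradiol, then viability is read by fluorescence.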
(qHTS replaces the single test concentration by a dilution series.)

Experiment [2] is described as follows: qHTS assay to identify small molecule antagonists of the androgen receptor (AR) signaling pathway using the MDA cell line in the presence of 0.5 nM R1881 - cell viability counter screen (AID 1259242). Also: nearly all actives have a fitted effect of over 45% in size. The procedure, abridged: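 Human breast carcinoma MDA-kb2 cells, cultured without CO2, receive compounds alongside 0.5 nM (final) R1881 agonist. After 16 hr at 37C, viability is taken as live-cell protease signal.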

The target of experiment [3] is Androgen receptor (Homo sapiens) (UniProt P10275). Briefly: qHTS assay to identify small molecule antagonists of the androgen receptor (AR) signaling pathway using the MDA cell line in the presence of 0.5 nM R1881 (AID 1259243). Also: nearly all actives have a fitted effect of over 50% in size. Also: potency is read from the fitted curve at half-maximal effect. The procedure, abridged: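 Cells: MDA-kb2 (MMTV-luc). Stimulus: 0.5 nM R1881. Time: 16 hr, 37C, no CO2. Detection: ONE-Glo luminescence after 30 min at RT.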
Chain of Androgen receptor (Homo sapiens) (P10275 whole entry, looked up): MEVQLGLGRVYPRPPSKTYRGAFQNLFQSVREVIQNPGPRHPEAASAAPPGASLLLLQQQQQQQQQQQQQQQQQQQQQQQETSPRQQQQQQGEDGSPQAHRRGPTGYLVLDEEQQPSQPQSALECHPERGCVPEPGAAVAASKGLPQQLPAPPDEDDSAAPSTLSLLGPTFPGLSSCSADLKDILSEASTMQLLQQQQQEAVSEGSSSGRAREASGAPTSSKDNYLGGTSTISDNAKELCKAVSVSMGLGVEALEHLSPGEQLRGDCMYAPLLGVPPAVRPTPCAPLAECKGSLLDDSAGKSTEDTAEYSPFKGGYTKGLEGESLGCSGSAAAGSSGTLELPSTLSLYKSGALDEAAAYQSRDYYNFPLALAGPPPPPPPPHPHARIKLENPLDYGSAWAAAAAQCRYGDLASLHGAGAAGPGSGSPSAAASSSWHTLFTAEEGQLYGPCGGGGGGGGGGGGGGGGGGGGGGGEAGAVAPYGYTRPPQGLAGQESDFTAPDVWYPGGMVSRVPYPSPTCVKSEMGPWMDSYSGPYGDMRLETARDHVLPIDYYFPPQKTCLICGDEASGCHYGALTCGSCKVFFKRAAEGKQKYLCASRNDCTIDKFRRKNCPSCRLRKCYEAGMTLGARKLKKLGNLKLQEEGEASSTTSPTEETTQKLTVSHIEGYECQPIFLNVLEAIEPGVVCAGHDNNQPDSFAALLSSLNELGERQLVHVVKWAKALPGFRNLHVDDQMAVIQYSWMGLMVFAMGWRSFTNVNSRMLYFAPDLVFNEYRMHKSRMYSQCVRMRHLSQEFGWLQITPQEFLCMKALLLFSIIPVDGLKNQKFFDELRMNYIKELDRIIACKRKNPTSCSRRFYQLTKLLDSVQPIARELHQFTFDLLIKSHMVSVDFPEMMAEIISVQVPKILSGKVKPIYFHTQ

The target in experiment [4] is Estrogen receptor (Homo sapiens) (UniProt P03372). Nature of the experiment: qHTS assay to identify small molecule antagonists of the estrogen receptor alpha (ER-alpha) signaling pathway using the BG1 cell line in the presence of 0.1 nM 17-beta-estradiol (AID 1259244). Also: nearly all actives have a fitted effect of over 50% in size. An outline of the steps: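 Seeding of stripped-serum-adapted VM7Luc4E2 cells, 24 h attachment, compound transfer, then 0.1 nM final 17beta-estradiol; after 22 h incubation, ONE-Glo reagent and luminescence reading.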
Chain of Estrogen receptor (Homo sapiens) (P03372 whole entry, looked up): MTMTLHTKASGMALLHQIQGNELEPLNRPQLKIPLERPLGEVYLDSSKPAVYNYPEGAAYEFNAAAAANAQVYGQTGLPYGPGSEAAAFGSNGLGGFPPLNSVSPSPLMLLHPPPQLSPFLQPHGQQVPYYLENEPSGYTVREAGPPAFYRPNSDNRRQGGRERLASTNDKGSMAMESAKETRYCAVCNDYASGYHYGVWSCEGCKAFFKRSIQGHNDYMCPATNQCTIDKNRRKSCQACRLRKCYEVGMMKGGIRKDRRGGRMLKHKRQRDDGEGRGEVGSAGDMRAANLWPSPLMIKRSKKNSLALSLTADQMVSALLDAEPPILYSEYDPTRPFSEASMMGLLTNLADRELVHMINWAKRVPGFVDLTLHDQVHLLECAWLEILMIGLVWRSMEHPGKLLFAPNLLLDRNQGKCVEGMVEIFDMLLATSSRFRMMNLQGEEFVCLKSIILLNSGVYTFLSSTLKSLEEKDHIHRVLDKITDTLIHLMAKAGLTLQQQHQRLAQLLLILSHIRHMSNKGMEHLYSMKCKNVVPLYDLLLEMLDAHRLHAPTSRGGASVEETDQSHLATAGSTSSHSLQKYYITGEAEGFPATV

Experiment [5] can be described thus: qHTS assay to identify small molecule HDAC inhibitors (AID 1259364).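 Also: wild-type HCT-116 cells with endogenous class I/II HDAC activity; top concentration of the series differs between compounds; nearly all actives have a fitted effect of over 45% in size.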 An outline of the steps:
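After a 2 hr compound incubation (37C, 5% CO2), HCT-116 cells seeded at 1,500/well the day before received HDAC-Glo reagent; signal read as luminescence after 30 min at room temperature.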

The nature of experiment [6]: qHTS assay to identify small molecule HDAC inhibitors - cell viability counter screen (AID 1259365). Also: series mostly up to about 92 µM; nearly all actives have a fitted effect of over 50% in size. An outline of the steps: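 Viability readout: CellTiter-Glo luminescence. Wild-type HCT-116 cells, 2hr compound treatment following overnight attachment at 37 C.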
Experiment [7] in a line: qHTS assay to identify small molecule agonists of the sonic hedgehog signaling (Shh) pathway - cell viability counter screen (AID 1259366). Also: nearly all actives have a fitted effect of over 50% in size. Also: potency is read from the fitted curve at half-maximal effect. The procedure, abridged:
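Viability measured fluorometrically (CellTiter-Fluor, 1hr, 37C) in 3T3 Gli1-Luc reporter cells after 23hr compound exposure within a 24hr incubation at 37C/5% CO2.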

A short description of experiment [8]: qHTS assay to identify small molecule antagonists of the sonic hedgehog signaling (Shh) pathway - cell viability counter screen (AID 1259367). Also: nearly all actives have a fitted effect of over 55% in size. Also: potency is read from the fitted curve at half-maximal effect. An outline of the steps:
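Tox21 library chemicals were tested on a Gli1-Luc NIH/3T3 clone (2,000 cells/well) stimulated by conditioned medium; viability was quantified as fluorescence from CellTiter-Fluor reagent added at 23 hr.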

Experiment [9] in a line: qHTS assay to identify small molecule agonists of the sonic hedgehog signaling (Shh) pathway (AID 1259368; calls by dose curve;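 also: NIH/3T3-derived 3T3Gli1-Luc cells carrying a stable Gli1-driven firefly luciferase reporter; series mostly up to about 92 µM; nearly all actives have a fitted effect of over 15% in size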). The procedure, abridged: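 Stable NIH/3T3 Gli1-Luc reporter clone; 24 hr cpd exposure after a 4 hr settling period; luminescence endpoint.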
Experiment [10] is described as follows: qHTS assay to identify small molecule agonists of the androgen receptor (AR) signaling pathway in the presence of an antagonist - cell viability counter screen (AID 1259379).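 Also: MDA-kb2 human breast cancer cells carrying an MMTV luciferase reporter; series mostly up to about 92 µM; nearly all actives have a fitted effect of over 25% in size.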 The procedure, abridged: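 Counter screen for cell viability run in parallel with the AR agonist-mode luciferase assay. MDA-kb2 cells were co-treated with nilutamide (3.0uM final) and compounds, then incubated 16 hr at 37C, and CellTiter-Fluor fluorescence was measured.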

The nature of experiment [11]: qHTS assay to identify small molecule agonists of the estrogen receptor beta (ER-beta) signaling pathway - cell viability counter screen (AID 1259380). Also: nearly all actives have a fitted effect of over 30% in size. Also: potency is read from the fitted curve at half-maximal effect. An outline of the steps:
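In this qHTS counter screen, HEK293T cells carrying an ER-beta/UAS beta-lactamase reporter, grown in 2% charcoal-stripped FBS, received compound for 16 hr; ATP-based CellTiter-Glo luminescence was then read after 30 min at room temperature.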

The target of experiment [12] is Androgen receptor (Homo sapiens) (UniProt P10275). Briefly: qHTS assay to identify small molecule agonists of the androgen receptor (AR) signaling pathway in the presence of an antagonist (AID 1259381; calls by dose curve; also: nearly all actives have a fitted effect of over 15% in size; also: potency is read from the fitted curve at half-maximal effect). The procedure, abridged: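 AR antagonist background: nilutamide 3.0uM final. Cell line: MDA-kb2, MMTV-driven luciferase, responsive to both AR and GR. Exposure 16hr, 37C, no CO2; ONE-Glo luminescence.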

Experiment [13] can be described thus: qHTS assay to identify small molecule antagonists of the estrogen receptor beta (ER-beta) signaling pathway - cell viability counter screen (AID 1259382). Also: series mostly up to about 92 µM; nearly all actives have a fitted effect of over 55% in size. The procedure, abridged: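 HEK293T ER-beta-UAS-bla, 2% charcoal-stripped FBS; compounds + 1nM E2 16 hr 37C; CellTiter-Glo luminescence, 30 min RT.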
Experiment [14] deals with Estrogen receptor (Homo sapiens) (UniProt P03372). Nature of the experiment: qHTS assay to identify small molecule agonists of the estrogen receptor alpha (ER-alpha) signaling pathway in the presence of an antagonist (AID 1259383; calls by dose curve; also: top concentration of the series differs between compounds; nearly all actives have a fitted effect of over 15% in size). The procedure, abridged:
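ER-alpha agonism measured under antagonist challenge: 10.0nM ICI-182,780 (final) plus compound, 15 concentrations, 22hr, VM7Luc4E2 ERE-luciferase cells. Read by luminescence.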

Experiment [15] in a line: qHTS assay to identify small molecule agonists or antagonists of the thyroid stimulating hormone receptor (TSHR) signaling pathway - wild type cell line counter screen (AID 1259384; calls by dose curve). The procedure, abridged:
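Wild-type Hek293 cells, 800/well, 18 h at 37C, then compound with Ro20-1724 for 30 min RT. cAMP by HTRF (cAMP-d2/anti-cAMP cryptate), 1 h RT, fluorescence read. 15 concentrations, triplicates.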

In experiment [16] the target is Thyrotropin receptor (Homo sapiens) (UniProt P16473). Briefly: qHTS assay to identify small molecule antagonists of the thyroid stimulating hormone receptor (TSHR) signaling pathway (AID 1259385; calls by dose curve; also: nearly all actives have a fitted effect of over 20% in size). The procedure, abridged: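 TSHR-HEK293 cells (800/well) plated 18 h, then compounds with Ro20-1724 and TSH at 1.5 ng/mL final, 30 min at room temperature. cAMP quantified by HTRF (cAMP-d2/anti-cAMP-cryptate, 1 h); 15 concentrations in triplicate.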
Chain of Thyrotropin receptor (Homo sapiens) (P16473 whole entry, looked up): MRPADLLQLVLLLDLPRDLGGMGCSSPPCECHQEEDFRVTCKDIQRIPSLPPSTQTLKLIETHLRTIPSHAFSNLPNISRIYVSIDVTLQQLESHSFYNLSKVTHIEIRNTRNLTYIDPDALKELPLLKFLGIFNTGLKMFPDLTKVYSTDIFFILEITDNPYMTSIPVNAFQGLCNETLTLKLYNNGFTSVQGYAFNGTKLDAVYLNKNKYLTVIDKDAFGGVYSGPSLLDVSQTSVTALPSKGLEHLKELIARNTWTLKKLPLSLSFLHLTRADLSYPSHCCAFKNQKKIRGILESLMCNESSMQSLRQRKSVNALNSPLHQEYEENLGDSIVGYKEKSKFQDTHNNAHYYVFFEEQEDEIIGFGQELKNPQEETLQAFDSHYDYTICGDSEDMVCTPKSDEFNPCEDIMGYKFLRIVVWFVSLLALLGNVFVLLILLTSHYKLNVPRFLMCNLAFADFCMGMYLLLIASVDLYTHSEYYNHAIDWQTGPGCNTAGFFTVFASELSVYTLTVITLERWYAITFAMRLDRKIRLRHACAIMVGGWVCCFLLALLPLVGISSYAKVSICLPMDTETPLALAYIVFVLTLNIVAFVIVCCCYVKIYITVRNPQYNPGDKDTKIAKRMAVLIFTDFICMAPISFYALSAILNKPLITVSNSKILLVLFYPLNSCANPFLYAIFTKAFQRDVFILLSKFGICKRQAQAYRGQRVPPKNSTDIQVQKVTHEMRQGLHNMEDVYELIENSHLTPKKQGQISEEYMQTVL

A short description of experiment [17]: qHTS assay to identify small molecule antagonists of the sonic hedgehog signaling (Shh) pathway (AID 1259369; calls by dose curve; also: nearly all actives have a fitted effect of over 45% in size; also: potency is read from the fitted curve at half-maximal effect). An outline of the steps: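 Gli1 transcriptional reporter (firefly Luc) in NIH/3T3 background, conditioned-medium activated. 24hr exposure, luminescence endpoint.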
Experiment [18] in a line: qHTS assay to identify small molecule phospholipidosis (PLD) inducers (AID 1259344; active = well fitted curve in the direction sought with a large enough effect; an effect the other way counts as inactive or inconclusive). An outline of the steps:
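Image-based: LipidTOX Red pit count/intensity per well and per cell; HepG2, 24 h compound at 37 C, PFA fixation, Hoechst counterstain.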

In experiment [19] the target is Estrogen receptor beta (Homo sapiens) (UniProt Q92731). Nature of the experiment: qHTS assay to identify small molecule agonists of the estrogen receptor beta (ER-beta) signaling pathway (AID 1259377; active = well fitted activation curve with a large enough effect in the signal ratio in the repeat runs, not every such curve was filed as active; the % refers to the signal ratio). An outline of the steps: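 A UAS-controlled beta-lactamase reporter in ER-beta-UAS-bla HEK293T cells reports receptor activation. Compounds act for 16 hr at 37C in 2% charcoal-stripped serum, and a FRET substrate is read by fluorescence after 2 hours.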
Chain of Estrogen receptor beta (Homo sapiens) (Q92731 whole entry, looked up): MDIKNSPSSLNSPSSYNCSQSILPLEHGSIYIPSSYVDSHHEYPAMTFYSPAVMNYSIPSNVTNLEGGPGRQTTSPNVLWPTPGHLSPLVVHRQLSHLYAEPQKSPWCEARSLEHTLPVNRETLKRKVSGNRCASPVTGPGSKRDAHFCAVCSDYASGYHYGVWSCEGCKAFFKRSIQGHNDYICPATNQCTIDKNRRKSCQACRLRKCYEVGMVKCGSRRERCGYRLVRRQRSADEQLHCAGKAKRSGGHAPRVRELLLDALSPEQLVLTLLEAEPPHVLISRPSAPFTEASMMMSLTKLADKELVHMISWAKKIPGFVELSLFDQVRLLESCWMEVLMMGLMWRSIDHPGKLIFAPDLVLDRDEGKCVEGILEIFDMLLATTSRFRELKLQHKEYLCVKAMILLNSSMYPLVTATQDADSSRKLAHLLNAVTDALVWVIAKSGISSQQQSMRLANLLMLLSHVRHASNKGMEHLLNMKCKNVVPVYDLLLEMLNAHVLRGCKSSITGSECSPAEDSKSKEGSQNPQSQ

The target is the same in experiment [20]. Nature of the experiment: qHTS assay to identify small molecule antagonists of the estrogen receptor beta (ER-beta) signaling pathway (AID 1259378; active = well fitted inhibition curve with a large enough effect in the signal ratio in the repeat runs, not every such curve was filed as active; the % refers to the signal ratio; also: potency is read from the fitted curve at half-maximal effect). An outline of the steps:
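ER-beta-UAS-bla HEK293T cells in 2% charcoal-stripped FBS medium treated with compound plus 1nM final 17-beta-estradiol for 16 hr at 37C. Beta-lactamase reporter read by FRET substrate fluorescence after 2 hours at room temperature.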

As to `CCC(C)(C)C(=O)OC1=C(c2ccc(Cl)cc2Cl)C(=O)OC12CCCCC2`, the Potency result in experiment [1], in experiment [2], in experiment [3], in [4], in experiment [5] and in experiment [6] was “inactive” each time. Further, the Potency result in experiment [7], in experiment [8], in [9], in experiment [10], in experiment [11] and in experiment [12] was “inactive” each time. The Potency result in experiment [13], in experiment [14] and in experiment [16] was “inactive” throughout. Further, the result in [15] was inactive.

As to `CCOC(=O)c1ccccc1S(=O)(=O)NC(=O)Nc1nc(Cl)cc(OC)n1`, the Potency entry in [1], in experiment [2], in experiment [3], in experiment [4], in [5] and in experiment [6] was “inactive” in each case. In addition, the Potency entry in experiment [7], in experiment [8], in experiment [9], in experiment [17], in experiment [10] and in [11] was “inactive” in each case. Moreover, the Potency entry in experiment [12], in experiment [13], in experiment [14] and in [16] was “inactive” in each case. For the same molecule, the call in [15] was inactive.

With `CN(C)CCc1c[nH]c2ccc(O)cc12`, the Potency result in experiment [1], in experiment [2], in experiment [3], in [18], in experiment [5] and in experiment [6] was “inactive” in each case. Also, the Potency entry in experiment [9], in experiment [19], in experiment [10], in experiment [11], in experiment [12] and in experiment [13] was “inactive” throughout. In addition, the Potency is 59.7 µM (active) in [8] and 8.43 µM (active) in experiment [17].

Regarding `ClC1=C(Cl)C2(Cl)C3C(Cl)C(Cl)CC3C1(Cl)C2(Cl)Cl` (stereo not drawn), the Potency entry in experiment [1], in experiment [2], in [4], in [5], in experiment [8] and in experiment [9] was “inactive” throughout. The Potency entry in experiment [17], in [10], in experiment [12], in experiment [13] and in experiment [14] was “inactive” each time. Further, the Potency in [3] was 60.9 µM (active) and 48.6 µM (active); in experiment [7] it was 43.1 µM (active) and 61.1 µM (active); in [20], 12.2 µM (active) and 27.3 µM (active); in [11] it was 43.1 µM (active) and 61.1 µM (active).

Turning to `N#CCCO`, the Potency entry in experiment [1], in experiment [2], in [3], in [4], in experiment [5] and in experiment [6] was “inactive” throughout. The Potency result in experiment [7], in experiment [8], in experiment [9], in experiment [17], in [19] and in [20] was “inactive” in each case. For the same molecule, the Potency entry in experiment [10], in [11], in experiment [12], in [13] and in experiment [14] was “inactive” in each case.

On to `CCCSP(=O)(OCC)SCCC`, for which the Potency entry in experiment [1], in experiment [2], in [3], in [18], in [5] and in experiment [6] was “inactive” in each case. Also, the Potency result in [7], in [8], in experiment [9], in [17], in experiment [19] and in experiment [10] was “inactive” throughout. For the same molecule, the Potency entry in experiment [13] and in experiment [16] was “inactive” each time. Moreover, the Potency in experiment [12] is 50.3 µM (active). Besides, in [15], the result was inactive.

On to `CCSC(C)CC1CC(=O)C(/C(CC)=N/OC/C=C/Cl)=C(O)C1` (stereo not drawn), for which the Potency result in experiment [1], in experiment [2], in [3], in experiment [4], in [5] and in experiment [6] was “inactive” in each case. The Potency entry in experiment [7], in experiment [8], in [9], in experiment [17], in experiment [19] and in experiment [10] was “inactive” throughout. Also, the Potency result in [11], in experiment [12], in experiment [13], in experiment [14] and in experiment [16] was “inactive” each time. The result in experiment [15] was inactive.
